Results: PubChem BioAssay AID2284388 (EPA ToxCast)
Inconclusive results are not listed. Calls of active or inactive are those of the source. How the source made its calls: active means hit-call score of the fitted dose curve at least 0.9, where 1 is the maximum; inconclusive means response in the unintended direction; inactive means score below 0.9.

Target: human Retinoid X Receptor beta (RXRb) Agonism, RXRB (gene 6257) (UniProt P28702)
Assay: ERF_TW_NR_COA_hRXRB: Eurofins (ERF) Nuclear Receptor (NR) Functional Coactivator Assay for human Retinoid X Receptor beta (RXRb) Agonism
Protocol: ERF_TW_NR_COA_hRXRB is a biochemical, single-readout assay that uses extracted gene-proteins in a cell-free assay. Measurements were taken 0.5 hours after chemical dosing in a 96-well plate. See RXRbeta Human Retinoid X NHR Functional Agonist Coactivator Assay, Panlabs.ERF_TW_NR_COA_hRXRB is an assay component calculated from the ERF_TW_NR_COA_hRXRB assay. It is designed to measure FRET using a type of binding reporter as detected by fluorescence intensity of fluorobexarotene with fluorimetry technology.Data from the assay component ERF_TW_NR_COA_hRXRB was analyzed at the assay endpoint, ERF_TW_NR_COA_hRXRB, in the positive analysis fitting direction relative to DMSO as the negative control and baseline of activity. Using a type of binding reporter, gain-of-signal activity can be used to understand changes in binding as they relate to gene RXRB. To generalize the intended target to other relatable targets, this assay endpoint is annotated to the nuclear receptor intended target family, where the subfamily is non-steroidal.
Test compound and/or vehicle is incubated with the 2 nM retinoid X receptor beta (RXRbeta)-LBD and coactivator peptide for 30 minutes at RT. Determination of the amount of complex formed is read spectrofluorimetrically (excitation: 337 nm, emission: 520/490 nm). Test compound-induced increase fluorescence by 50 percent or more (>/=50%) relative to the 10 uM fluorobexarotene response indicates possible RXRbeta receptor agonist activity.

Chain of human Retinoid X Receptor beta (RXRb) Agonism, RXRB (gene 6257) (P28702 whole entry, looked up): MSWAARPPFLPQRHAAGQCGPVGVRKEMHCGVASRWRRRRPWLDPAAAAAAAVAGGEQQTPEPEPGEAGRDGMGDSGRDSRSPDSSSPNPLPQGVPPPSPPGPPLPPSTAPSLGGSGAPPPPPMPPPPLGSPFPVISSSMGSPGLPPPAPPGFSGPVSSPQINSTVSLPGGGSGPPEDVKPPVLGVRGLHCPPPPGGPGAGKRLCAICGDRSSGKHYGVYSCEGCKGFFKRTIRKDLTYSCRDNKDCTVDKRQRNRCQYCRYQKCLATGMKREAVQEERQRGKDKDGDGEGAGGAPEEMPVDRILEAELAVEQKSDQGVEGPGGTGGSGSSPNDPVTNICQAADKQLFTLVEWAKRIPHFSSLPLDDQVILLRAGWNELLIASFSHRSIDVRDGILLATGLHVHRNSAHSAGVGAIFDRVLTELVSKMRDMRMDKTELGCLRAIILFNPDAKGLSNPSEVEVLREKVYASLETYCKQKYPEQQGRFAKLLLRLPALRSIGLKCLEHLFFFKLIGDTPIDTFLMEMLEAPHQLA

Structure (SMILES)	outcome	AC50
CN(c1nccc(=O)[nH]1)C1CCN(c2nc3ccccc3n2Cc2ccc(F)cc2)CC1	inactive	–
CCCc1c(OCCCOc2ccc(OCC(=O)O)cc2)ccc(C(C)=O)c1O	inactive	–
OCCCC(F)(F)C(F)(F)C(F)(F)C(F)(F)C(F)(F)C(F)(F)C(F)(F)F	inactive	–
O=C(O)C(F)(F)C(F)(F)C(F)(F)OC(F)(C(F)(F)F)C(F)(F)F	inactive	–
O=C(O)C(F)(F)C(F)(F)C(F)(F)C(F)(F)C(F)(F)C(F)(F)C(F)(F)C(F)(F)Cl	inactive	–
O=S(=O)(O)C(F)(F)C(F)(F)C(F)(F)C(F)(F)C(F)(F)C(F)(F)C(F)(F)C(F)(F)F	inactive	–
CC1(C)CCC(C)(C)c2cc(C(=O)Nc3ccc(C(=O)O)cc3)ccc21	inactive	–
CC(=O)c1cc(C(C)(C)C)cc2c1CCC2(C)C	–	14.5 µM (active)
ClC1=C(Cl)[C@]2(Cl)[C@@H]3[C@H]4C[C@H]([C@@H]5O[C@H]45)[C@@H]3[C@@]1(Cl)C2(Cl)Cl	inactive	–
ClC1=C(Cl)[C@]2(Cl)[C@@H]3[C@@H]4C[C@@H]([C@H]5O[C@@H]45)[C@@H]3[C@@]1(Cl)C2(Cl)Cl	inactive	–
C/C(=C\c1ccc(C(=O)O)cc1)c1ccc2c(c1)C(C)(C)CCC2(C)C	inactive	–
Cc1ccc2cc3c(ccc4ccccc43)c3c2c1CC3	inactive	–
O=C(O)C(F)(F)OC(F)(F)C(F)(F)OC(F)(F)C(F)(F)OC(F)(F)C(F)(F)C(F)(F)C(F)(F)F	inactive	–
